Data from PubChem BioAssay (Tox21).
Values joined by “and” are separate entries in the source; they are usually repeats but may differ in a detail not shown here. Equal values may be shown once. Records with an inconclusive call do not appear. A call without a number means that no potency is given here. Active and inactive are the calls of the source. Calls come from the whole dose curve; as a rule, active = well fitted cell-killing curve with a large enough effect in the repeat runs; inconclusive = weak or mixed curves, or effect the other way; inactive = flat fitted curve, though single readings scatter.

Assays:
[1] = cAMP Responsive Elements (CRE) small molecule antagonists, cell-based qHTS assay: qHTS cell viability counter screen (AID 2060913); note: nearly all actives have a fitted effect of over 40% in size
How it was run: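 CRE-bla HEK293T cells (2,000/well, 18 h) given compound plus NKH477 0.25 uM final for 3 h at 37C; viability counter-screen by CellTiter-Glo luminescence in same wells after 30 min.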

[2] = cAMP Responsive Elements (CRE) small molecule agonists, cell-based qHTS assay: qHTS cell viability counter screen (AID 2060914);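 note: viability read after 3 h of compound exposure; nearly all actives have a fitted effect of over 50% in size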
How it was run: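 CRE-bla HEK293T cells in 10% dialyzed FBS medium were exposed to compounds for 3 h at 37C after 18 h plating. CellTiter-Glo was then added in the same wells, and luminescence was read after 30 min at room temperature.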
Potency is the fitted concentration of half-maximal effect.

## CCCCN(N=O)C(=N)N[N+](=O)[O-]
[1]
  Potency: inactive
[2]
  Potency: inactive

## COC12CC[C@@]3(C[C@@H]1C(C)(O)C(C)(C)C)[C@H]1Cc4ccc(O)c5c4[C@@]3(CCN1CC1CC1)[C@H]2O5 (some centres not stated)
[1]
  Potency: 60.7 µM (active)
[2]
  Potency: inactive

## CCC12COCN1COC2
[1]
  Potency: inactive
[2]
  Potency: inactive

## COC1=CC(=O)O[C@@H](CCc2ccccc2)C1
[1]
  Potency: inactive
[2]
  Potency: inactive

## Nc1ccccc1-c1ccccc1
[1]
  Potency: inactive
[2]
  Potency: inactive

## O=C(O)CCl
[1]
  Potency: inactive
[2]
  Potency: inactive

## O=C(O)c1c(Cl)ccc2cc(Cl)cnc12
[1]
  Potency: inactive
[2]
  Potency: inactive

## O=[N+]([O-])O[C@H]1CO[C@H]2[C@@H]1OC[C@H]2O[N+](=O)[O-]
[1]
  Potency: inactive
[2]
  Potency: inactive

## O=[N+]([O-])c1cc(Cl)c(Cl)cc1Cl
[1]
  Potency: inactive
[2]
  Potency: inactive

## O=c1[nH]c2ccccc2n1CCCN1CCC(n2c(=O)[nH]c3cc(Cl)ccc32)CC1
[1]
  Potency: inactive
[2]
  Potency: inactive

## CC(C)OS(C)(=O)=O
[1]
  Potency: inactive
[2]
  Potency: inactive

## CC(C)(OO)c1ccccc1
[1]
  Potency: inactive
[2]
  Potency: inactive

## COC(=O)C(C)N(C(=O)Cc1ccccc1)c1c(C)cccc1C (configuration not stated)
[1]
  Potency: inactive
[2]
  Potency: inactive

## O=P(O)(O)c1ccccc1
[1]
  Potency: inactive
[2]
  Potency: inactive

## CCCCOC(=O)COC(=O)c1ccccc1C(=O)OCCCC
[1]
  Potency: inactive
[2]
  Potency: inactive

## Cc1cc(Cl)ccc1OCC(=O)O
[1]
  Potency: inactive
[2]
  Potency: inactive

## O=C1CN=C(c2ccccc2)c2cc(Cl)ccc2N1CC1CC1
[1]
  Potency: inactive
[2]
  Potency: inactive

## Cn1c(CCCC(=O)O)nc2cc(N(CCCl)CCCl)ccc21
[1]
  Potency: inactive
[2]
  Potency: inactive

## COC1=CC(=O)O[C@@H](/C=C/c2ccc3c(c2)OCO3)C1
[1]
  Potency: inactive
[2]
  Potency: inactive

## CC(C)NCC(O)c1ccc([N+](=O)[O-])cc1 (configuration not stated)
[1]
  Potency: inactive
[2]
  Potency: inactive

## ClC(Cl)=C(c1ccc(Cl)cc1)c1ccccc1Cl
[1]
  Potency: inactive
[2]
  Potency: inactive

## CN/C(=N\[N+](=O)[O-])NCc1cnc(Cl)s1
[1]
  Potency: inactive
[2]
  Potency: inactive

## CCOC(=O)CC(SP(=S)(OC)OC)C(=O)OCC (configuration not stated)
[1]
  Potency: inactive
[2]
  Potency: inactive

## CC(=O)[O][Hg][c]1ccccc1
[1]
  Potency: 12.1 µM (active) and 12.2 µM (active) and 16.8 µM (active)
[2]
  Potency: 10.8 µM (active) and 13.7 µM (active)

## CCOC(=O)Cc1ccccc1
[1]
  Potency: inactive
[2]
  Potency: inactive

## Fc1cccc(Cl)c1CCl
[1]
  Potency: inactive
[2]
  Potency: inactive

## COC(=O)c1cc(Oc2ccc(Cl)cc2Cl)ccc1[N+](=O)[O-]
[1]
  Potency: inactive
[2]
  Potency: inactive

## CCc1cccc(C)c1N(C(=O)CCl)C(C)COC (configuration not stated)
[1]
  Potency: inactive
[2]
  Potency: inactive

## O=S(=O)(C(Cl)(Cl)Cl)C(Cl)(Cl)Cl
[1]
  Potency: inactive
[2]
  Potency: inactive

## COC(C)(C)CCCC(C)C/C=C/C(C)=C/C(=O)OC(C)C (configuration not stated)
[1]
  Potency: inactive
[2]
  Potency: inactive

## CC1(C)CC(=O)CC(C)(C)N1[O]
[1]
  Potency: inactive
[2]
  Potency: inactive

## CCN(CC)CCc1c[nH]c2ccccc12
[1]
  Potency: inactive
[2]
  Potency: inactive

## C#CCC1=C(C)C(OC(=O)C2C(C=C(C)C)C2(C)C)CC1=O (configuration not stated)
[1]
  Potency: inactive
[2]
  Potency: inactive

## O=[N+]([O-])O
[1]
  Potency: inactive
[2]
  Potency: inactive

## O=C(NC(=O)c1cc(F)c(F)cc1Cl)Nc1cc(F)ccc1N1CCC(C(=O)O)CC1
[1]
  Potency: inactive
[2]
  Potency: inactive

## CCC(C)c1cc(C(C)(C)C)cc(-n2nc3ccccc3n2)c1O (configuration not stated)
[1]
  Potency: inactive
[2]
  Potency: inactive

## O=C(O)C(Cl)Cl
[1]
  Potency: inactive
[2]
  Potency: inactive

## c1ccc(C2CC2)c(OCC2=NCCN2)c1
[1]
  Potency: inactive
[2]
  Potency: inactive

## CCN(CC)c1nc(C)cc(OP(=S)(OC)OC)n1
[1]
  Potency: inactive
[2]
  Potency: inactive

## OCCSCSCCO
[1]
  Potency: inactive
[2]
  Potency: inactive

## CCC(C)c1ccc(O)cc1 (configuration not stated)
[1]
  Potency: inactive
[2]
  Potency: inactive

## COc1cc(OC)nc(NC(=O)NS(=O)(=O)c2ncccc2C(=O)N(C)C)n1
[1]
  Potency: inactive
[2]
  Potency: inactive

## CC(=O)c1cc(C(C)(C)C)cc2c1CCC2(C)C
[1]
  Potency: inactive
[2]
  Potency: inactive

## CCCCOCCOP(=O)(OCCOCCCC)OCCOCCCC
[1]
  Potency: inactive
[2]
  Potency: inactive

## Cc1cc(Cl)ccc1OC(C)C(=O)O (configuration not stated)
[1]
  Potency: inactive
[2]
  Potency: inactive

## C=C(C)C#N
[1]
  Potency: inactive
[2]
  Potency: inactive

## OC(c1ccccc1)(c1ccccc1)C1CCNCC1
[1]
  Potency: inactive
[2]
  Potency: inactive

## C(CCOCC1CO1)COCC1CO1 (configuration not stated)
[1]
  Potency: inactive
[2]
  Potency: inactive

## CNC(C)Cc1ccccc1OC (configuration not stated)
[1]
  Potency: inactive
[2]
  Potency: inactive

## COS(=O)(=O)c1ccc(C)cc1
[1]
  Potency: inactive
[2]
  Potency: inactive

## CCC(=O)OC1(c2ccccc2)CCN(C)CC1
[1]
  Potency: inactive
[2]
  Potency: inactive

## Cl/C=C\Cl
[1]
  Potency: inactive
[2]
  Potency: inactive

## CCCCCCCCCCCCCN1CC(C)OC(C)C1 (configuration not stated)
[1]
  Potency: inactive
[2]
  Potency: inactive

## N#CSCc1ccccc1
[1]
  Potency: inactive
[2]
  Potency: inactive

## CCCCCCBr
[1]
  Potency: inactive
[2]
  Potency: inactive

## Nc1ccc(Oc2ccc(N)cc2)cc1
[1]
  Potency: inactive
[2]
  Potency: inactive

## Cc1ccc(S(=O)(=O)N[C@@H](CCCCN)C(=O)CCl)cc1
[1]
  Potency: inactive
[2]
  Potency: inactive

## C#CCOS(=O)OC1CCCCC1Oc1ccc(C(C)(C)C)cc1 (configuration not stated)
[1]
  Potency: inactive
[2]
  Potency: inactive

## N[C@@H](Cc1ccc(N(CCCl)CCCl)cc1)C(=O)O
[1]
  Potency: inactive
[2]
  Potency: inactive

## CNC(=O)Oc1cccc2c1OC(C)(C)C2
[1]
  Potency: inactive
[2]
  Potency: inactive

## O=[N+]([O-])c1ccc(Nc2ccccc2)cc1
[1]
  Potency: inactive
[2]
  Potency: inactive

## [O]=[Cr][O][Cr]=[O]
[1]
  Potency: inactive
[2]
  Potency: inactive

## O=C(Cc1ccccc1)OCCc1ccccc1
[2]
  Potency: inactive

## Cc1ccccc1O
[1]
  Potency: inactive
[2]
  Potency: inactive

## CCC[CH2][Sn]([Cl])([Cl])[Cl]
[1]
  Potency: inactive
[2]
  Potency: inactive

## COc1c2c(cc3c1OCO3)CCN(C)C2
[1]
  Potency: inactive
[2]
  Potency: inactive

## ClCOCCl
[1]
  Potency: inactive
[2]
  Potency: inactive

## CCCC(=O)Cl
[1]
  Potency: inactive
[2]
  Potency: inactive

## CN1C(=O)NC(=O)C(C)(C2=CCCCC2)C1=O (configuration not stated)
[2]
  Potency: inactive

## CCOP(=S)(OCC)SCS(=O)(=O)CC
[1]
  Potency: inactive
[2]
  Potency: inactive

## C[N+](C)(C)Cc1ccccc1
[2]
  Potency: inactive

## CCOC(=O)c1cncn1C(C)c1ccccc1 (configuration not stated)
[1]
  Potency: inactive
[2]
  Potency: inactive

## O=[N+]([O-])c1ccc(CBr)cc1
[1]
  Potency: inactive
[2]
  Potency: inactive

## O=S(=O)(Oc1ccc(Cl)cc1)c1ccc(Cl)cc1
[1]
  Potency: inactive
[2]
  Potency: inactive

## CCN(CC)C(=S)S
[2]
  Potency: inactive

## C1CCC2CCCCC2C1 (configuration not stated)
[1]
  Potency: inactive
[2]
  Potency: inactive

## CCOC(=O)C1OC1(C)c1ccccc1 (configuration not stated)
[1]
  Potency: inactive
[2]
  Potency: inactive

## O=P(O)(O)CN(CP(=O)(O)O)CP(=O)(O)O
[2]
  Potency: inactive

## CC#C[C@]1(O)CC[C@H]2[C@@H]3C[C@H](C)C4=CC(=O)CC[C@]4(C)[C@H]3CC[C@@]21C
[1]
  Potency: inactive
[2]
  Potency: inactive

## CC(=O)[O-].CC(=O)[O-].O.O.[Zn+2]
[2]
  Potency: inactive

## C1CS1
[1]
  Potency: inactive
[2]
  Potency: inactive

## CCc1ccccc1N
[1]
  Potency: inactive
[2]
  Potency: inactive

## COC(=O)C(Br)CBr (configuration not stated)
[1]
  Potency: inactive
[2]
  Potency: inactive

## O.O.O.O=C([O-])[C@H]([O-])[C@@H]([O-])C(=O)[O-].O=C([O-])[C@H]([O-])[C@@H]([O-])C(=O)[O-].[K+].[K+].[Sb+3].[Sb+3]
[1]
  Potency: inactive
[2]
  Potency: inactive

## FC(F)OC(F)(F)C(F)Cl (configuration not stated)
[1]
  Potency: inactive
[2]
  Potency: inactive

## C=CCOC(C)=O
[1]
  Potency: inactive
[2]
  Potency: inactive

## CNC(=O)O/N=C(\SC)C(=O)N(C)C
[1]
  Potency: inactive
[2]
  Potency: inactive

## CCCC[n+]1cccc(C)c1
[1]
  Potency: inactive
[2]
  Potency: inactive

## CN(C1CCCCC1)C1CCCCC1
[1]
  Potency: inactive
[2]
  Potency: inactive

## CCCCCBr
[1]
  Potency: inactive
[2]
  Potency: inactive

## CCCCN=C=O
[1]
  Potency: inactive
[2]
  Potency: inactive

## CCCCn1cc[n+](C)c1.[Cl][Fe-]([Cl])([Cl])[Cl]
[1]
  Potency: inactive
[2]
  Potency: inactive

## CCCN(CCC)N=O
[1]
  Potency: inactive
[2]
  Potency: inactive

## CC(C)N(CCC(C(N)=O)(c1ccccc1)c1ccccn1)C(C)C (configuration not stated)
[1]
  Potency: inactive
[2]
  Potency: inactive
